Results filed as inconclusive are left out. Activity calls are given as the source filed them. Calls come from the whole dose curve; as a rule, active = well fitted inhibition curve with a large enough effect; inconclusive = small, poorly fitted or top-dose-only effect; inactive = flat fitted curve, though single readings scatter.
Key:
Assay in all cases: qHTS profiling for inhibitors of Plasmodium falciparum proliferation (AID 504749); note: nearly all actives have a fitted effect of over 60% in size
Conditions in all cases: P. falciparum in erythrocytes, SYBR Green DNA, 72 h; series mostly up to 28.7 µM
C2A = tested on: C2A
In short: (§1)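 Readout was DNA-dye fluorescence from lysed cultures, ex 485/em 535 nm. Parasitized red cells had grown 72 h with compound; data scaled between 0.29 uM artemisinin and DMSO wells and corrected using vehicle-only plates.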

CP185 = tested on: CP185
In short: as §1

CP191 = tested on: CP191
In short: as §1

CP211 = tested on: CP211
In short: as §1

CP217 = tested on: CP217
In short: as §1

CP237 = tested on: CP237
In short: as §1

CP238 = tested on: CP238
In short: as §1

CP250 = tested on: CP250
In short: as §1

CP252 = tested on: CP252
In short: as §1

CP256 = tested on: CP256
In short: as §1

CP265 = tested on: CP265
In short: as §1

CP329 = tested on: CP329
In short: as §1

DIV30 = tested on: DIV30
In short: as §1

ECU = tested on: ECU
In short: as §1

HB3 = tested on: HB3
In short: as §1

P93_24 = tested on: P93_24
In short: as §1

PC15 = tested on: PC15
In short: as §1

PC26 = tested on: PC26
In short: as §1

SC27B = tested on: SC27B
In short: as §1

TAB113 = tested on: TAB113
In short: as §1

Measured: Potency
Potency is the fitted concentration of half-maximal effect.

COc1cccc2c1C(=O)c1c(O)c3c(c(O)c1C2=O)C[C@](O)(C(=O)CO)C[C@@H]3O[C@H]1C[C@H](N)[C@@H](O)[C@H](C)O1
inactive: C2A | CP185 | CP191 | CP211 | CP217 | CP237 | CP238 | CP250 | CP252 | CP256 | CP265 | CP329 | DIV30 | ECU | HB3 | P93_24 | PC15 | PC26 | SC27B | TAB113

CC(C)(C)c1ccc(CN2CCN([C@H](c3ccccc3)c3ccc(Cl)cc3)CC2)cc1
inactive: CP211 | CP329 | DIV30 | PC26
active: C2A 10 µM | CP185 10 µM | CP191 10 µM | CP217 8.91 µM | CP237 7.94 µM | CP238 8.91 µM | CP250 8.91 µM | CP252 11.2 µM | CP256 10 µM | CP265 12.6 µM | ECU 10 µM | HB3 8.91 µM | P93_24 11.2 µM | PC15 11.2 µM | SC27B 10 µM | TAB113 6.31 µM

O=C(O)[C@@H](O)[C@@H](O)[C@H](O)C(=O)CO
inactive: C2A | CP185 | CP191 | CP211 | CP217 | CP237 | CP238 | CP250 | CP252 | CP256 | CP265 | CP329 | DIV30 | ECU | HB3 | P93_24 | PC15 | PC26 | SC27B | TAB113

C[C@H](CCC(=O)O)[C@H]1CC[C@@H]2[C@H]3[C@@H](C[C@@H](O)[C@]21C)[C@]1(C)CC[C@H](O)C[C@@H]1C[C@@H]3O
inactive: C2A | CP185 | CP191 | CP211 | CP217 | CP237 | CP238 | CP250 | CP252 | CP256 | CP265 | CP329 | DIV30 | ECU | HB3 | P93_24 | PC15 | PC26 | SC27B | TAB113

CC1(C)S[C@@H]2[C@H](NC(=O)Cc3ccccc3)C(=O)N2[C@@H]1C(=O)O
inactive: C2A | CP185 | CP191 | CP211 | CP217 | CP237 | CP238 | CP250 | CP252 | CP256 | CP265 | CP329 | DIV30 | ECU | HB3 | P93_24 | PC15 | PC26 | SC27B | TAB113

From PubChem BioAssay (NCATS)
